The source of these data is PubChem BioAssay (NCATS).

For assay [1], the system named is CRL-7250. The assay is described as follows: Cytotoxic Profiling of Annotated Libraries Using Quantitative High-Throughput Screening (AID 1296008). For max response: % is set by controls: 0 for no effect and ±100 for the full control effect. Note: potency is the fitted concentration of half-maximal effect. To be noted: Five cell lines viability, CellTiter-Glo ATP luminescence, 48-72 h; max response: active compounds read low. The method, boiled down: (§1)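 Compounds were pin-transferred onto cells and incubated 48 or 72 hr at 37 degree Celsius, 95% humidity. CellTiter-Glo was added, plates sat 10 min at room temperature, then ATP-coupled luminescence was imaged as the viability read-out.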

The subject of assay [2] is HEK293. The description is as above. Particulars: Five cell lines viability, CellTiter-Glo ATP luminescence, 48-72 h; max response: active compounds read low. The method, boiled down:
as §1

For assay [3], the system named is HaCat. Described as above. To be noted: Five cell lines viability, CellTiter-Glo ATP luminescence, 48-72 h; max response: active compounds read low. The method in brief: as §1
The subject of assay [4] is KB-3-1. Described as above. To be noted: Five cell lines viability, CellTiter-Glo ATP luminescence, 48-72 h; max response: active compounds read low. The method in brief:
as §1

Assay [5] concerns NIH3T3. The assay is described as above. Particulars: Five cell lines viability, CellTiter-Glo ATP luminescence, 48-72 h; max response: active compounds read low. The method, boiled down: as §1
The subject of assay [6] is HACAT. The assay is described as follows: qHTS assay to identify novel small-molecules to repurpose for Merkel cell carcinoma treatment (AID 1296009). To be noted: MCC and control cell lines, CellTiter-Glo viability, 72 h. The method in brief: (§2)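 Viability readout: ATP luminescence (CellTiter-Glo) after 72 hr drug exposure at 37 degree celsius. Dose-response format was 8 points for NPC and 11 points for MIPE; data normalized to in-plate controls.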

Assay [7] relates to HEK293T. The assay is described as above. To be noted: MCC and control cell lines, CellTiter-Glo viability, 72 h; series mostly up to 44.8 µM. The method, boiled down:
as §2

[8] abbreviates: at 44.8 µM (top of the series) unless noted.

“And” between values parts separate entries of the source, which are not always exact repeats. Equal entries are not always repeated. Records with an inconclusive call do not appear. Some compounds were tested as several samples or in several runs, with calls that do not always agree. Values without a mark were called inactive. The source made the active and inactive calls. Calls come from the whole dose curve; as a rule, active = well fitted inhibition curve with a large enough effect; inconclusive = small, poorly fitted or top-dose-only effect; inactive = flat fitted curve, though single readings scatter.
Note: nearly all actives have a fitted effect of over 60% in size.

In the case of `O=C(C1CC1)N1CC[C@@H](Cc2n[nH]c(=O)n2-c2ccc(-c3ccc4occc4c3)cc2)C1`, the max response was -4.78% and -21.6% in assay [1]; -2.96% in assay [3]; -10.7% in assay [5]. For the same molecule, the outcome in assay [2], in assay [3] and in assay [4] was inactive. For the same molecule, in assay [6] (setting [8]), the outcome is “inactive [at 17.4 µM]”. The Potency entry in assay [7] is “inactive”.

Take `Nc1ccn([C@@H]2C(F)=C(CO)[C@@H](O)[C@H]2O)c(=O)n1`: the max response in assay [1] is -25.3%. Moreover, the Potency in assay [2] is 920 nM (active) and 933 nM (active); in assay [3] it was 18.4 µM (active); in assay [4], 9.2 µM (active); in assay [5], 4.61 µM (active) and 3.71 µM (active).

`O=C(Nc1cccnn1)N1CCC(=Cc2cccc(Oc3ccc(C(F)(F)F)cn3)c2)CC1`: the max response in assay [1] was -4.32%; in assay [3] it was -13.4%; in assay [5], -5.09% and -8.67%. For the same molecule, the Potency in assay [2] is 8.2 µM (active) and 13.2 µM (active). For the same molecule, the molecule was called inactive in assay [3] and in assay [6] (setting [8]).

In the case of `CN(C)C/C=C/C(=O)Nc1ccc(C(=O)Nc2cccc(Nc3ncc(Cl)c(-c4c[nH]c5ccccc45)n3)c2)cc1`, the Potency is 164 nM (active) and 263 nM (active) in assay [1]; 0.186 µM (active) in assay [2]; 1.84 µM (active) and 1.05 µM (active) in assay [3]; 0.184 µM (active) in assay [4]; 1.16 µM (active) and 2.09 µM (active) in assay [5].

For the molecule `COc1cc(N2CCC(N(C)C)CC2)ccc1Nc1ncc(Cl)c(Nc2ccccc2P(C)(C)=O)n1`, the Potency was 2.91 µM (active) and 1.48 µM (active) in assay [1]; 5.17 µM (active) and 1.86 µM (active) in assay [2]; 1.84 µM (active) and 2.34 µM (active) in assay [3]; 4.11 µM (active) in assay [4]; 2.06 µM (active) in assay [5].

Regarding `CCn1c2ccccc2c2cc(CNC)ccc21`, the max response in assay [1] is -18% and 2.31%; in assay [4], -23.4%; in assay [5] it was -5.49%. In assay [2], the Potency is 18.4 µM (active). Also, the outcome in assay [3], in assay [4], in assay [5] and in assay [6] (setting [8]) was inactive.

Turning to `CNC(=O)c1ccc(Nc2ncc(C(F)(F)F)c(NCc3nccnc3N(C)S(C)(=O)=O)n2)cc1`, the Potency in assay [1] is 4.17 µM (active); in assay [2] it was 5.17 µM (active); in assay [3], 7.31 µM (active) and 2.95 µM (active); in assay [4], 11.6 µM (active); in assay [5], 14.6 µM (active) and 3.71 µM (active).

With `COc1ncc(-c2ccc3c(Nc4cc(Oc5cc(F)cc(F)c5)cc(C(=O)O)c4)c(S(=O)(=O)NC4CC4)cnc3c2)c(OC)n1`, the max response is -7.5% and -5.78% in assay [1]; 0.563% and -20.6% in assay [2]; -12% and 2.17% in assay [3]; 3.25% and -1.23% in assay [5]. In addition, in assay [4], the molecule was called inactive.

Regarding `CCOc1ccc(-c2ccc(Cn3c(CC(C)(C)C(=O)O)c(SC(C)(C)C)c4cc(OCc5ccc(C)cn5)ccc43)cc2)cn1`, the max response in assay [1] was -21.1% and -6.16%; in assay [2], -15.3%; in assay [3], -15.9% and -11.2%; in assay [4] it was -5.24%; in assay [5] it was -6.34%. The call in assay [2] and in assay [4] was inactive. The Potency result in assay [7] is “inactive”.

Turning to `NC1CCC(N[C@@H]2C[C@H]2c2ccccc2)CC1` (some centres not stated), the max response in assay [1] was 1.1%; in assay [2], -15.5% and -3.29%; in assay [3], -1.71%; in assay [5], 3.03%. Further, the result in assay [1], in assay [3], in assay [4], in assay [5] and in assay [6] (setting [8]) was inactive.

For `CCC(=O)NS(=O)(=O)c1ccc(-c2c(-c3ccccc3)noc2C)cc1`, the result in assay [1], in assay [2], in assay [4] and in assay [5] was inactive. For the same molecule, the figures for the max response in assay [3] and in assay [4] were -10.3% and -21.2%, respectively. In addition, the Potency entry in assay [7] was “inactive”.

For `CCC[C@@H]1C[C@@H](C(=O)N[C@@H]([C@H]2O[C@H](SC)[C@H](OP(=O)(O)O)[C@@H](O)[C@H]2O)[C@H](C)Cl)N(C)C1`, the max response in assay [1] is -7.94%; in assay [2], -4.58%; in assay [3], 4.98%; in assay [4], -22.3% and -12.7% and 0.837%. Moreover, in assay [5], the result was inactive.

As for `CC(C)N(C[C@H]1O[C@@H](n2cnc3c(N)ncnc32)[C@H](O)[C@@H]1O)C1CC(CCc2nc3ccc(C(C)(C)C)cc3[nH]2)C1` (some centres not stated), the max response in assay [1] is -0.229%; in assay [3], 3.92%; in assay [4], 5.25%; in assay [5], -7.24% and -17.7%. Also, the outcome in assay [1], in assay [3] and in assay [6] (setting [8]) was inactive. For the same molecule, the Potency in assay [2] was 7.41 µM (active).

As to `CC(=O)c1cnc2ccc(-c3cc(Cl)c(O)c(Cl)c3)nc2c1NC1CCC(CN(C)C)CC1` (configuration not stated), the Potency in assay [1] is 166 nM (active) and 1.19 µM (active); in assay [2], 52.4 nM (active) and 237 nM (active); in assay [3] it was 0.0331 µM (active); in assay [4] it was 0.075 µM (active); in assay [5], 93.3 nM (active) and 299 nM (active).

As for `CC(C)(O)CNc1nc(Nc2ccnc(C(F)(F)F)c2)nc(-c2cccc(C(F)(F)F)n2)n1`, the max response in assay [1] was -2.34% and 1.41%; in assay [4], 4.85%; in assay [5], 3.44% and -5.61%. In addition, in assay [2], the Potency is 14.8 µM (active). The molecule was classed as inactive in assay [3], in assay [6] (at 17.4 µM (top of the series)) and in assay [6] (at 44.8 µM (top of the series)).

Take `NCc1ccc(OCCCc2sc(-c3ccc4c(c3)/C(=N/Nc3nc5ccccc5s3)CCC4)nc2C(=O)O)cc1`: the max response was -14.2% in assay [1], 0.629% in assay [3], -25.7% in assay [4] and -6.71% in assay [5]. Besides, the Potency was 2.95 µM (active) in assay [2] and 3.71 µM (active) in assay [3].
